Screens from PubChem.
TDP1 block: qHTS Assay for Inhibitors of Tyrosyl-DNA Phosphodiesterase (TDP1); Potency, µM (titrated, usually from 130 µM), for inactives: at the top dose activity change, negative = inhibition, usual class: inhibitors; Tyrosyl-DNA phosphodiesterase 1 (Homo sapiens), Q9NUW8; 350,000 compounds, 0.28% hits; recombinant TDP1, AlphaScreen DNA substrate cleavage; note: potency is the fitted concentration of half-maximal effect; % is set by controls: 0 for no effect and ±100 for the full control effect; nearly all actives have a fitted effect of over 40% in size
Target sequence (Q9NUW8 whole entry, looked up): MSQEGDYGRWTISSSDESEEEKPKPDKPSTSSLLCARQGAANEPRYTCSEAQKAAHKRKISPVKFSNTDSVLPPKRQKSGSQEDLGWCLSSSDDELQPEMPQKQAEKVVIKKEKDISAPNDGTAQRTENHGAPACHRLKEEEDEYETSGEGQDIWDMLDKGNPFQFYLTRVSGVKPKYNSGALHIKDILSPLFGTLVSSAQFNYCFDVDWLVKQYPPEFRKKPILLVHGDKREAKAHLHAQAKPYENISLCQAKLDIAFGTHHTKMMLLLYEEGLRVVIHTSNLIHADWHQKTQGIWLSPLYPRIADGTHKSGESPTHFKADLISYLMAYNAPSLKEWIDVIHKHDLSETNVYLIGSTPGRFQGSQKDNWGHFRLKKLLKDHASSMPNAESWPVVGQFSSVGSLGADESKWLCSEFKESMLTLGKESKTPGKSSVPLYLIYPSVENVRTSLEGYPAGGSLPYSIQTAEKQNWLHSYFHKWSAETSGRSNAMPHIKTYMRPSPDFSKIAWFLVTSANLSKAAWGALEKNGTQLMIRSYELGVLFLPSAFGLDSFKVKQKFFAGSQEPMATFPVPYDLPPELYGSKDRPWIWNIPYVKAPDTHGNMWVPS
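Recombinant human Tdp1 (E. coli-expressed, 1 nM final) preincubated with compounds 15 min at room temperature, then 5'-biotin/3'-phosphotyrosine-FITC DNA substrate (15 nM final) added for 5 min. AlphaScreen beads (10 ug/ml final) added 10 min; cleavage lowers signal.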
TGFb inhibitor: qHTS for Inhibitors of TGF-b; HepG2 CAGA-GFP TGF-b/SMAD3 reporter, GFP fluorescence, 18 h; TGF-beta stimulated, 500 pg/mL final; 410,000 compounds, 1.2% hits; Potency, µM (titrated, usually from 46.1 µM), inactives show at the top dose activity, negative = inhibition, usual class: inhibitors; AID 588855, 2011; note: potency is the fitted concentration of half-maximal effect; % is set by controls: 0 for no effect and ±100 for the full control effect; nearly all actives have a fitted effect of over 65% in size
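Per well, imaged GFP fluorescence of HEPG2 CAGA-GFP cells gives the signal; cells get compound, then TGF-beta (500 pg/mL final), 18 h at 37 degrees C; %Activity versus -TGF-beta and +DMSO controls.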
HepG2 viability: qHTS for Inhibitors of TGF-b: Cytotox Counterscreen; HepG2 CAGA-GFP viability, ATP luminescence, 18 h; Potency, µM (doses to about 46.1 µM), without a hit: at the top dose activity change, negative = cytotoxicity, usual class: cytotoxic; 410,000 compounds, 0.76% hits; note: potency is the fitted concentration of half-maximal effect
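HepG2 CAGA-GFP cells (1000/well, DMEM with 1% FBS) received compound, then TGF-beta at 500 pg/mL final, and were incubated 18 hours at 37 degrees C. Viability was read by CellTiter-Glo luminescence. Media-only wells were set as complete cell-killing and DMSO as no toxicity.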
TDP1 cell CPT: qHTS for Inhibitors of human tyrosyl-DNA phosphodiesterase 1 (TDP1): qHTS in cells in presence of CPT; chicken DT40 Tdp1-/-;hTDP1 cells + 20 nM CPT, ATP luminescence, 48 h; 420,000 compounds, 12% hits; Potency, µM (highest dose often 46.2 µM), for the others: top-dose activity change, negative = growth inhibition, actives largely listed as inhibitors; note: potency is the fitted concentration of half-maximal effect; % is set by controls: 0 for no effect and ±100 for the full control effect; nearly all actives have a fitted effect of over 55% in size
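Chicken DT40 Tdp1-/- cells complemented with human TDP1, 400 cells/well, exposed to compounds plus 20 nM camptothecin for at least 48 h at 37 C; viability read as ATP content by CellTiter-Glo luminescence.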
IL-1B inflam inh: qHTS for Inhibitors of Inflammasome Signaling: IL-1-beta AlphaLISA Primary Screen | THP-1 LPS/ATP IL-1B secretion, AlphaLISA, 16 h; active compounds read low | activity change, % at 57.5 µM | 360,000 compounds, 4.7% hits | AID 743279, 2014; in the data active = activity change below about -50%; inconclusive = mostly about -30% to -49%; note: % is set by controls: 0 for no effect and ±100 for the full control effect
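THP-1 cells pretreated 1 hr with compounds (up to 57.5 uM final), then stimulated with LPS (250 ng/mL final) plus ATP (1.25 mM final); secreted IL-1B measured by AlphaLISA after 16 hr, decreased signal indicating inhibition.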
DT40 TDP1 no CPT: qHTS for Inhibitors of human tyrosyl-DNA phosphodiesterase 1 (TDP1): qHTS in cells in absence of CPT | DT40 Tdp1-/- hTDP1 cells, no CPT, ATP luminescence, 48 h | Potency, µM (doses to about 46.2 µM), without a hit: top-dose activity change, negative = growth inhibition, most hits filed as inhibitors | 420,000 compounds, 15% hits | AID 686978, 2013; note: potency is the fitted concentration of half-maximal effect; % is set by controls: 0 for no effect and ±100 for the full control effect; nearly all actives have a fitted effect of over 55% in size
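Chicken DT40 Tdp1-/- cells complemented with human TDP1, screened without camptothecin (DMSO vehicle only), 400 cells/well. Compounds pin-transferred, cells incubated at 37 °C for at least 48 hr. Growth read as ATP-dependent luminescence (CellTiter-Glo, 30 min at RT).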
* hit, by the source's call; ? = inconclusive; / = no result given; [ ] = remark or other dose. Sampled rows, rich in hits. Any-hit rate of the full collection: about 18%. Unless noted, calls come from the whole dose curve; as a rule, active = well fitted curve in the direction sought with a large enough effect; inconclusive = small, poorly fitted or top-dose-only effect, or another doubt; inactive = no such curve, though single readings can be large; an effect the other way counts as inactive or inconclusive.

SMILES	TDP1 block	TGFb inhibitor	HepG2 viability	TDP1 cell CPT	IL-1B inflam inh	DT40 TDP1 no CPT
COc1cccc(-n2cc(CNCc3cn(C)nc3-c3ccccc3F)cn2)c1	3%	-16%	-21%	?	-2	26µM*
Cc1ccc(NC(=O)COC(=O)/C=C/c2cccs2)c(C)c1	-1%	-4%	-16%	-10%	11	-10%
CNC(=O)c1sc2nc(-c3ccc(OC)cc3)cn2c1C	-6%	-20%	-33%	-10%	-15	?
O=C(O)c1cc(-c2ccco2)[nH]n1	-1%[56.1 µM]	-7%	0%	-15%	14	-2%
Cc1cccc(C)c1-n1nnnc1C(c1ccnc2ccccc12)N(C)Cc1ccccc1 (centres undefined)	/	/	/	?	24	16µM*
Cc1ccc(N2C(=O)CC(Sc3ccccc3C(=O)O)C2=O)cc1 (centres undefined)	-2%	-14%	-5%	7.3µM*	0	15µM*
Cc1cccc(NC(=O)Cn2cnc3c(oc4ccccc43)c2=O)c1C	-7%	-11%	-35%	?	9	?
CC(=O)Nc1ccc(NC(=O)COC(=O)C2CCCCC2)cc1	2%	4%	-5%	-15%	25	-18%
COc1ccc(Cc2nn3c(-c4ccccc4Br)nnc3s2)cc1	9%	-18%	3%	?	-85*	?
O=C1NC[C@H](Cc2ccc(O)cc2)N(C[C@@H]2CCCN2C[C@H](Cc2ccc(O)cc2)N2C[C@H](Cc3ccccc3)N(CC3CCCCCC3)C(=O)C2=O)C1=O	/	/	/	?	-25	?
Cc1ccc(Nc2ccc(N3CCN(C(=O)c4ccc([N+](=O)[O-])cc4Cl)CC3)nn2)cc1	8%	?	-11%	21µM*	/	18µM*
CCCCN(CC)Cc1c(O)ccc2c(-c3ccccc3)cc(=O)oc12	-9%	?	-23%	?	-27	?
C[Si](C)(C)Cl	12%	/	/	/	/	/
Cc1ccc(-n2ncc(C(=O)NCc3ccccn3)c2C2CCN(C(=O)OC(C)(C)C)CC2)c(C)c1	7%	?	-35%	?	/	21µM*
COc1ccc(S(=O)(=O)Nc2ccc3c(c2)n(C)c(=O)n3C)cc1	-5%	5%	8%	1%	-3	-9%
COc1cc(/C=N/N=C(/N)c2nonc2N)cc(Br)c1OCc1ccccc1C	2%	?	-53%	?	-10	?
COCCOC(=O)C1=C(C)NC2=C(C(=O)CC(C)(C)C2)C1c1ccc2c(c1)OCO2 (centres undefined)	7%	2%	-6%	5%	-9	-8%
CCC(=O)N1CCN(c2ccccc2NC(=O)Cc2ccc(Cl)cc2)CC1	1%	?	-25%	-15%	0	23µM*
Cc1ccc2cc(CN(CC3CCCO3)C(=S)Nc3ccccc3)c(=O)[nH]c2c1 (centres undefined)	4%	-12%	8%	?	?	15µM*
CCc1nn2c(=O)cc(COc3ccc(/C=C4\C(=N)N5N=C(CC(C)C)SC5=NC4=O)cc3)nc2s1	/	-4%	13%	0%	20	-3%
Cc1ccc(Cn2nnc3c(=O)[nH]c(C4CCCN(C(=O)Nc5ccc(F)cc5F)C4)nc32)cc1 (centres undefined)	1%	0%	-3%	?	-10	-24%
O=C(COC(=O)/C=C/c1cccc(C(F)(F)F)c1)NC1CCS(=O)(=O)C1 (centres undefined)	-3%[56.1 µM]	-6%	-20%	-2%	-6	-13%
COc1ccccc1NC(=O)CCc1nc2sc3c(c2c(=O)[nH]1)CCCC3	-5%	-10%	0%	12µM*	23	2.9µM*
CCOC(=O)c1c(-c2ccccc2)csc1NC(=O)CSc1nncs1	5%	-12%	7%	23µM*	0	16µM*
O=Cc1cn(-c2ccccc2)nc1-c1ccc(F)cc1	/	-2%	-13%	?	-18	21µM*
SMILES	TDP1 block	TGFb inhibitor	HepG2 viability	TDP1 cell CPT	IL-1B inflam inh	DT40 TDP1 no CPT
O=C(O)c1cc(O)c2c(c1)[C@H]([C@H]1c3cc(C(=O)O)cc(O)c3C(=O)c3c(O[C@@H]4O[C@H](CO)[C@@H](O)[C@H](O)[C@H]4O)cccc31)c1cccc(OC3O[C@H](CO)[C@@H](O)[C@H](O)[C@H]3O)c1C2=O (some centres undefined)	/	?	-34%	15µM*	13	15µM*
c1ccc(Cn2c(-c3ccco3)nc3nc4ccccc4nc32)cc1	0%	-5%	-33%	13µM*	-9	?
O=C(Nc1nnc(-c2cccs2)o1)c1cccc(Oc2ccccc2)c1	11%	?	-5%	10µM*	27	7.3µM*
CSC1=N/C(=C\c2cccc(Cl)c2)C(=O)N1N(C)C	3%	9%	16%	?	5	21µM*
CC(C)Oc1ccc(CNC(=O)c2ccc(NC(=O)c3nsc4ccccc34)cc2)cc1	-5%	6%	-5%	21µM*	/	18µM*
COC(=O)c1cc(NC(=O)Cn2c(=O)oc3ccccc32)cc(C(=O)OC)c1	-4%	-1%	4%	-8%	34	-13%
Cc1cccc(NC(=O)CSc2nc(-c3cccs3)cc(C(F)(F)F)c2C#N)c1	-3%	-1%	-8%	-15%	/	-14%
CCCC(=O)Nc1nc(C)c(-c2csc(Nc3ccccc3C)n2)s1	8%	5%	-44%	-2%	-8	8%
COc1ccc(C(C(=O)NC2CCCC2)N(C(=O)c2ccoc2C)c2ccc(C)c(C)c2)cc1 (centres undefined)	8%	-10%	-5%	?	?	13µM*
CCOC(=O)C1=CCN(S(=O)(=O)c2ccc(Cl)cc2)C1c1cccc(C)c1 (centres undefined)	/	?	-23%	?	11	?
COC(=O)C1(C(=O)OC)C[C@H](/C=C/c2ccccc2)N(Cc2ccccc2OC)[C@@H]1c1cccc(Br)c1	/	/	/	?	3	?
